Bioassay records deposited in PubChem BioAssay by National Center for Advancing Translational Sciences (NCATS).
HP1b binding inh: HP1-beta chromodomain-methylated histone interaction inhibition | Potency, µM (series often up to 114 µM), hits mostly inhibitors | actives 0.56% (n = 390,000) | P83916 | AlphaScreen HP1-beta / biotin-H3K9me3 peptide binding; further: nearly all actives have a fitted effect of over 70% in size
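Compound inhibition of the preformed complex between 50 nM HP1-beta and 50 nM biotinylated H3K9me3 peptide was read by AlphaScreen. Buffer was PBS pH 7.4 with 0.01% Tween-20. Incubations ran 30 min at room temperature, with 10 ug/mL donor/acceptor beads.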
L3MBTL1 block: inhibitors of human L3MBTL1; Potency, µM (highest dose often 57.1 µM), actives largely listed as inhibitors; Q9Y468; actives 0.66% (n = 230,000); AlphaScreen L3MBTL1–H3K9me1 peptide binding; AID 485360; further: nearly all actives have a fitted effect of over 60% in size
Target sequence (Q9Y468 whole entry, looked up): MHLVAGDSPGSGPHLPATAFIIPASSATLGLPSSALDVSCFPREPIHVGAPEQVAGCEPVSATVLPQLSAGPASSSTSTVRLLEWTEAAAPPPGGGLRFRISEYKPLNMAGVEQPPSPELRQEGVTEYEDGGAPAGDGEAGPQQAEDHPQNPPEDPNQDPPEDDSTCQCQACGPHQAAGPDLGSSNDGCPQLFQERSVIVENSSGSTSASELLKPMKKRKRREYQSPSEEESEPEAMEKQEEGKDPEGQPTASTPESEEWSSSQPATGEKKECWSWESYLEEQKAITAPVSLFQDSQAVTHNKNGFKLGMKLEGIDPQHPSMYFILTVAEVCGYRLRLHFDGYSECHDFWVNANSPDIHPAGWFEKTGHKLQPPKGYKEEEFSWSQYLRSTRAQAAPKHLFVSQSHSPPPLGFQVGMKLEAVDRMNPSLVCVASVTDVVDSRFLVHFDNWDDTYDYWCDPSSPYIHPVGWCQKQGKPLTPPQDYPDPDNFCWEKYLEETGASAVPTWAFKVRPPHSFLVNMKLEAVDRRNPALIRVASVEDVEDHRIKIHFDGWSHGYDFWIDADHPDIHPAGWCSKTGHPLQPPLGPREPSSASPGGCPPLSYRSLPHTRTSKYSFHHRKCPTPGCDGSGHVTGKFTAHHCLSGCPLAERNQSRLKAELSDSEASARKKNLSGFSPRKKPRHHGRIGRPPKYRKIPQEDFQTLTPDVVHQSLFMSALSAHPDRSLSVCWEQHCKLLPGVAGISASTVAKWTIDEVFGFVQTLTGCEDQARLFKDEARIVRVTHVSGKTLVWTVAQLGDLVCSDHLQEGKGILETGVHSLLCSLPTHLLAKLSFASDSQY
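AlphaScreen proximity signal between nickel-chelate acceptor and streptavidin donor beads (final 10 ug/mL) reports binding of 50 nM L3MBTL1 to 75 nM biotin-H3 K9me1 peptide; complex incubated with compounds 30 min at room temperature; cefsulodin titration as control.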
G9a inh: blocks human histone lysine methyltransferase G9a; G9a H3K9 monomethylation, AlphaScreen, 2 h; actives 8.8% (n = 350,000); Potency, µM (series often up to 102 µM), hits mostly inhibitors; Q96KQ7; further: nearly all actives have a fitted effect of over 75% in size
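G9a (20 nM) preincubated 15 min RT with compounds, then 500 nM biotinylated H3K9 peptide and 20 uM SAM added; 2 h RT reaction. Monomethyl-H3K9 product detected by AlphaScreen with anti-H3K9me1 antibody, streptavidin donor and anti-rabbit IgG acceptor beads.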
Sfp PPTase inh: inhibitors of Bacillus subtilis Sfp phosphopantetheinyl transferase; Biochemical Sfp PPTase activity, qHTS; Potency, µM, hits mostly inhibitors; actives 3.5% (n = 310,000); AID 1490;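 further: the enzyme is Sfp with the accession as filed and its product quenches rhodamine fluorescence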
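After 15 min at room temperature with compound, 15 nM Sfp received 5 uM rhodamine-CoA plus 12.5 uM BHQ-2-ybbR (50 mM Hepes pH 7.6, 10 mM MgCl2). Rate came from the fluorescence difference over 30 min, ex 525/em 598 nm.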
BAZ2B block: BAZ2B (human) inhibition; Q9UIF8; AlphaScreen BAZ2B-H3K14Ac peptide displacement; Potency, µM (doses to about 114 µM), most hits filed as inhibitors; actives 4.4% (n = 360,000); further: nearly all actives have a fitted effect of over 60% in size
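BAZ2B (50 nM) with biotin-H3(5-23)K14Ac peptide (50 nM) in PBS pH 7.4, 0.01% Tween-20, preformed 30 min, then compound 30 min at room temperature; top concentration 110uM. AlphaScreen streptavidin donor/nickel chelate acceptor beads (10 ug/mL final), 20 min dark, signal read.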
JMJD2A Tudor inh: inhibitors of human JMJD2A Tudor domain; O75164; AlphaScreen JMJD2A-Tudor / H3K4me3 peptide binding; Potency, µM (series often up to 114 µM), usual class: inhibitors; actives 4.4% (n = 390,000); AID 504339; further: nearly all actives have a fitted effect of over 50% in size
A number is an active result; ! = not active in a repeat; [ ] = remark or other dose. An excerpt weighted towards active compounds, which were near 12% of everything screened. The call rests on the fitted dose curve; in most records, active means well fitted curve in the direction sought with a large enough effect; inconclusive means small, poorly fitted or top-dose-only effect, or another doubt; inactive means no such curve, though single readings can be large; an effect the other way counts as inactive or inconclusive.

Screening O=C(Nc1cc(F)ccc1F)C1COc2ccccc2C1 (stereo not given) returned HP1b binding inh inactive, G9a inh inactive, BAZ2B block inactive and JMJD2A Tudor inh inactive.
`COC(=O)Nc1sc2c(c1C(N)=O)CCCCCC2` gave HP1b binding inh inactive, L3MBTL1 block inactive, G9a inh 3.5µM, Sfp PPTase inh inactive, BAZ2B block inactive and JMJD2A Tudor inh inconclusive.
For CCc1ccc(-n2c(Cc3ccccc3)n[nH]c2=S)cc1 the results were HP1b binding inh inactive, L3MBTL1 block inactive, G9a inh inconclusive, Sfp PPTase inh inactive, BAZ2B block inactive and JMJD2A Tudor inh 22µM.
Screening COc1ccc(NC(=O)Nc2cccs2)cc1OC returned HP1b binding inh inactive, G9a inh 45µM, Sfp PPTase inh 45µM, BAZ2B block inconclusive and JMJD2A Tudor inh inconclusive.
Cc1ccc(C(=O)COC(=O)c2cccc(NC(=O)c3ccc(Cl)cc3Cl)c2)cc1 was read as HP1b binding inh inactive, G9a inh inactive, BAZ2B block inactive and JMJD2A Tudor inh inactive.
O=C(NCc1cccc(F)c1)c1ccc(-n2cnc3cccnc32)cc1 was read as HP1b binding inh inactive, G9a inh inactive, BAZ2B block inactive and JMJD2A Tudor inh inactive.
For CCOc1ccccc1C(=O)Nc1ccc2nc3c(c(Nc4ccc(OC)c(OC)c4)c2c1)CCCC3 the results were HP1b binding inh inactive, G9a inh inactive, BAZ2B block inactive and JMJD2A Tudor inh inconclusive.
Screening CS(=O)(=O)/C=C/c1nc(Nc2cc(F)cc(F)c2)c2ncn(CC(F)F)c2n1 returned JMJD2A Tudor inh inactive.
CN(C)CCCNc1nc(-c2ccccc2)nc2ccccc12 was read as HP1b binding inh inactive, L3MBTL1 block inactive, G9a inh 79µM, Sfp PPTase inh inactive, BAZ2B block inactive and JMJD2A Tudor inh inactive.
Screening O/N=C1/CCc2nonc2/C1=N/O returned HP1b binding inh inactive, G9a inh 0.708µM, Sfp PPTase inh 50.1µM, BAZ2B block 10µM and JMJD2A Tudor inh inconclusive.
For CC(C)OC(=O)c1cn(-c2ccccc2)nc1-c1ccco1 the results were HP1b binding inh inactive, L3MBTL1 block inactive, G9a inh 7.94µM, Sfp PPTase inh 8.91µM, BAZ2B block inactive and JMJD2A Tudor inh inactive.
For CCC1CN(C(=O)N2CCC(C(=O)NCCc3ccc(OC)cc3OC)CC2)c2cc(C)ccc2O1 (stereo not given) the results were HP1b binding inh inactive, G9a inh inactive, BAZ2B block inactive and JMJD2A Tudor inh inactive.
`C=CCOC(=O)N[C@H](/C(C(=O)OC)=C(\C)NCc1ccccc1)c1cccc(OC)c1` gave Sfp PPTase inh inactive.
Screening CCN1/C(=C\C=C2\C(=O)N(C)C(=S)N2C)Sc2ccccc21 returned HP1b binding inh inconclusive, G9a inh inconclusive, Sfp PPTase inh 40µM and JMJD2A Tudor inh inactive[11.4 µM].
Screening S=c1[nH]nc(Cc2cccc3ccccc23)n1-c1ccccc1 returned HP1b binding inh inactive, G9a inh inconclusive, Sfp PPTase inh inactive, BAZ2B block inactive and JMJD2A Tudor inh 79µM.
For CNc1ccc(S(=O)(=O)NCC(=O)OC(C)C(=O)N(C)Cc2ccccc2)cc1[N+](=O)[O-] (stereo not given) the results were HP1b binding inh inactive, L3MBTL1 block inactive, G9a inh inactive[12.7 µM], BAZ2B block inactive and JMJD2A Tudor inh inactive.
For O=C(Oc1cccc(C(=S)N2CCCCC2)c1)c1ccccc1 the results were HP1b binding inh inactive, L3MBTL1 block inactive, G9a inh inconclusive, Sfp PPTase inh inactive, BAZ2B block inactive and JMJD2A Tudor inh inactive.
COc1cccc(-n2c(-c3ccco3)nc3c(cnn3-c3ccc(C)cc3)c2=O)c1 was read as HP1b binding inh inactive, G9a inh inactive and JMJD2A Tudor inh inactive.
S=C(NCCc1c[nH]c2ccccc12)NC1CCCCC1 was read as HP1b binding inh inconclusive, G9a inh inactive, Sfp PPTase inh inactive, BAZ2B block inconclusive and JMJD2A Tudor inh 35.5µM.
COCCCNC(=S)NNC(=O)c1cc(-c2ccncc2)nc2ccccc12 was read as HP1b binding inh inactive, Sfp PPTase inh inactive, BAZ2B block inactive and JMJD2A Tudor inh inactive.
For CC(C)n1c(SCC(=O)c2ccc(F)cc2)nc2c(sc3ccccc32)c1=O the results were HP1b binding inh inactive, G9a inh inactive, BAZ2B block inactive and JMJD2A Tudor inh inconclusive.
`NC1=NC(=O)C(CC(=O)Nc2ccc3c(c2)OCO3)S1` (stereo not given) gave HP1b binding inh inactive, L3MBTL1 block inconclusive, G9a inh 50.1µM, Sfp PPTase inh inactive, BAZ2B block inactive and JMJD2A Tudor inh inactive.
`CCCCSc1nc2sc3c(c2c(=O)[nH]1)CCC3` gave HP1b binding inh inactive, L3MBTL1 block inactive, G9a inh inactive, Sfp PPTase inh inactive, BAZ2B block inactive and JMJD2A Tudor inh inactive.
COc1ccc(NC(=O)c2ccccc2Sc2ccc(NC(C)=O)nc2)cc1 was read as HP1b binding inh inactive, L3MBTL1 block inconclusive, G9a inh 20µM, Sfp PPTase inh inactive, BAZ2B block inconclusive and JMJD2A Tudor inh inactive.
For CCOC(=O)c1cccc(NC(=O)COc2ccc3c(C)cc(=O)oc3c2)c1 the results were HP1b binding inh inactive, G9a inh inactive, BAZ2B block inactive and JMJD2A Tudor inh inactive.
Screening CCSC1=N/C(=C\c2ccc(-c3ccccc3[N+](=O)[O-])o2)C(=O)S1 returned HP1b binding inh 10µM, L3MBTL1 block inactive, G9a inh inactive[0.501 µM], Sfp PPTase inh inconclusive, BAZ2B block 7.94µM and JMJD2A Tudor inh inconclusive.
CN(C)c1cccc(C(=O)Nc2ccc3nc4n(c(=O)c3c2)CCCCC4)c1 was read as HP1b binding inh inactive, G9a inh 45µM, Sfp PPTase inh inactive, BAZ2B block inconclusive and JMJD2A Tudor inh inconclusive.
`CN(C(=O)CSc1n[nH]c(N)n1)C1CCCCC1` gave HP1b binding inh inactive, L3MBTL1 block inactive and JMJD2A Tudor inh inactive.
For CCN(CC)C(=O)C1CCN(CC2CC=CCC2)CC1 (stereo not given) the results were HP1b binding inh inactive, L3MBTL1 block inactive, G9a inh 12.6µM, Sfp PPTase inh inactive, BAZ2B block 56.2µM and JMJD2A Tudor inh 6.31µM.
`CCOc1ccc(CCNC(=O)Cn2nnc(-c3ccccc3Cl)n2)cc1OCC` gave HP1b binding inh inactive, G9a inh inactive, BAZ2B block inactive and JMJD2A Tudor inh inactive.
For COc1ccc(-c2noc(-c3ccc(NCc4ccc(C)cc4)c([N+](=O)[O-])c3)n2)cc1OC the results were HP1b binding inh inactive, G9a inh inactive, BAZ2B block inactive and JMJD2A Tudor inh inactive.
`CC(=NCCCn1ccnc1)C1=C(O)c2ccccc2C1=O` gave HP1b binding inh inactive, L3MBTL1 block inactive, G9a inh inactive, Sfp PPTase inh inactive, BAZ2B block 44.7µM and JMJD2A Tudor inh inactive.
